For 75 compounds, growth results are on record in PubChem BioAssay (NCI).

Compounds without any hit were thinned out: in the full panel of roughly 83,000, 20% have a hit.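 Assay: single dose, 48 h. Readout: percent growth (0 = no net growth; negative = cell death). Active: <10.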 Unmarked numbers belong to inactive results. The source made the active and inactive calls.

The assay relates to HL-60(TB) leukemia. In words: NCI-60 one-dose screen, 48 h (100 = growth as untreated, 0 = no growth, -100 = all killed). Particulars: 10 µM unless noted.

For `O=C(O)CC1S/C(=N/N=C/c2nc3ccccc3s2)NC1=O` (stereo not given), the growth is 98.4%.

As to `O=C(CSc1nc2sc3c(c2c(=O)n1-c1ccc(Cl)cc1)CCCC3)NNC(=O)c1ccc(F)cc1`, the growth is 109%.

`Cc1ccc(C(=O)CSc2nc3ccc(F)cc3c(=O)n2-c2ccc(Cl)cc2)cc1`: the growth was 117%.

Turning to `Nc1nn2c(-c3cc4cc(Br)ccc4oc3=O)ccnc2c1N=Nc1ccc(Br)cc1`, the growth was 98.5%.

On to `C#CCOc1cc(N(CC)CC)ccc1C(C(=O)NC(C)(C)C)N(C(=O)C1CCc2cc(F)ccc2O1)c1ccccc1F` (stereo not given), for which the growth is -13.5% (active).

On to `COc1ccc(CCC2c3c(cc4c(c3OC)OCO4)CCN2C)cc1` (stereo not given), for which the growth was -37.5% (active).

With `Cc1ccc(-c2nc(Nc3ccc(S(N)(=O)=O)cc3)c3ccccc3n2)cc1`, the growth is 24.9%.

Turning to `CC1=C(C(=O)OCc2ccccc2)C(c2ccc(N(C)C)cc2)n2c(nc3ccccc32)N1` (stereo not given), the growth is 73.7%.

With `CCOC(=O)C1=C(N)N(c2ccccc2)C2=C(C(=O)CC(C)(C)C2)C1c1cccc(Cl)c1Cl` (stereo not given), the growth was 46.2%.

With `CC(=O)Nc1ccc(C(=O)NC(=S)Nc2ccc(S(N)(=O)=O)cc2)cc1`, the growth is 95.5%.

For the compound `COc1ccc(NC(=O)[C@H](C)N)cc1C(=O)Nc1cccc(C2CC(=O)c3c(cc(OC)c(OC)c3OC)O2)c1` (stereo not given in full), the growth was 69.8%.

For `O=C1Nc2cc(-c3ccc(NS(=O)(=O)c4ccc(C(F)(F)F)cc4)cc3)ccc2/C1=C/c1ccc[nH]1`, the growth was 1.77% (active).

For the compound `O=C(c1ccc(Cl)cc1)C1[C@H](c2ccc(Br)cc2)[C@@H](c2ccccc2)NC12C(=O)Nc1ccc(Br)cc12` (stereo not given in full), the growth is -42.8% (active).

In the case of `COc1c(B(O)O)cc(F)cc1-c1nc2ccc3[nH]ncc3c2c2c1COCC2`, the growth is 22.5%.

With `C=C1CCC2C3(C)COC(c4cc(F)cc(F)c4)OC3CCC2(C)C1CC(O)C1=CCOC1=O` (stereo not given), the growth was 61.2%.

Turning to `O=C(Nc1nc2ccc([N+](=O)[O-])cc2s1)Nc1ccccc1F`, the growth was -8.08% (active).

For `CCN(CC)c1ccc(/C=N/Nc2nc(-c3ccc(Br)cc3)cs2)c(O)c1`, the growth was 35.6%.

With `CC(=O)Nc1ccc(-c2cn(-c3cccc(C(=O)Nc4cc(C(F)(F)F)cc(C(F)(F)F)c4)c3)nn2)cn1`, the growth is -60.5% (active).

Take `COc1cc(/C=N/NC(=O)c2ccc3nc(-c4ccc(Cl)cc4)[nH]c3c2)cc(OC)c1OC`: the growth was 32.1%.

As to `C#C[C@]1(O)CC[C@H]2[C@@H]3CC=C4c5sc(-c6ccc(O)c(O)c6)nc5CC[C@]4(C)[C@H]3CC[C@@]21C`, the growth is -54.1% (active).

In the case of `C=CCn1c(SCC(=O)Nc2ccc(C(=O)/C=C/c3ccccc3)cc2)nnc1-c1c[nH]c2ccccc12`, the growth is 32.4%.

With `COc1ccc(C2=Nc3c(N)nc(N)nc3NC(c3ccc(Oc4nc(Nc5ccc(F)cc5)nc(N(C)C)n4)c(OC)c3)C2)cc1` (stereo not given), the growth is 32.6%.

On to `CN(C(=O)c1ccc(C(C)(C)C)cc1)c1sc2c(c1C#N)CCC(=O)C2`, for which the growth was 52.4%.

Regarding `Cc1ccccc1Nc1nnc(-c2c[nH]c3ccccc23)o1`, the growth was -23.7% (active).

As for `COc1ccc(OC)c(-c2cc(-c3c[nH]c4ccccc34)nc(N)c2C#N)c1`, the growth is -32.2% (active).

Regarding `COC1=C[C@]23CCC(=O)N2CCc2cc4c(cc2[C@@H]3[C@@H]1OC(=O)[C@H](C)O)OCO4`, the growth was -28.6% (active).

With `Cc1ccc(/C=C/C(=O)c2ccc(NC(=O)CSc3nnc(-c4c[nH]c5ccccc45)n3-c3ccccc3)cc2)cc1`, the growth was 75.5%.

As for `Cc1ccc(F)cc1N/C=c1\s/c(=C(\C#N)C(=O)Nc2ccccc2)n(-c2ccccc2)c1=O`, the growth is 111%.

Turning to `O=C(N/C(=C1/OCCN1Cc1ccccc1)[P+](c1ccccc1)(c1ccccc1)c1ccccc1)c1ccccc1`, the growth was -13.1% (active).

As for `CC(=O)NS(=O)(=O)c1ccc(NC(=O)CSC2=NC(c3ccccc3)C(C(C)=O)=C(C)N2)cc1` (stereo not given), the growth was 97.4%.

Take `Cn1cc(-c2cc3nc(-c4cn(C)c5ncccc45)cc(N)n3n2)c2ccccc21`: the growth was -44.8% (active).

For the compound `CC1(C)CC[C@]2(C(=O)O)CC[C@]3(C)C(=CCC4[C@@]5(C)C[C@@H](O)[C@@H]6OC(c7ccccc7Br)OC[C@@]6(C)C5CC[C@]43C)C2C1` (stereo not given in full), the growth is 4.07% (active).

On to `O=c1[nH]c2ccccc2cc1COc1ccc(Nc2nccc(-c3ccc(Cl)cc3)n2)cc1`, for which the growth is 95%.

Take `Cc1cc(=O)oc2cc(OCCCOc3ccc(/C=C/C(=O)Nc4ccccc4N)cc3)ccc12`: the growth was 1.53% (active).

On to `FC(F)(F)c1cc2c(Cl)ncnc2n1CCN1CCOCC1`, for which the growth is 7.02% (active).

As for `COc1cc(C2CC(c3ccc(C)cc3)=Nc3c(N)nc(N)nc3N2)ccc1Oc1nc(Nc2ccc(F)cc2)nc(N(C)C)n1` (stereo not given), the growth is 52%.

As to `O=C(c1ccc(OCCN2CCOCC2)cc1)C1[C@H](c2ccc(Cl)cc2)[C@@H](c2ccccc2)NC12C(=O)Nc1ccc(Cl)cc12` (stereo not given in full), the growth is -12.7% (active).

For `Fc1ccc(Nc2nnc(-c3c[nH]c4ccccc34)o2)cc1`, the growth is 44.8%.

Take `COc1ccc(/C=C/C(=O)c2ccc(NC(=O)CN3C(=O)NC(C)(c4ccccc4)C3=O)cc2)cc1` (stereo not given): the growth is 67.3%.

`O=C1/C(=C/C2=Cc3ccccc3OC2)SC(=S)N1c1ccccc1F`: the growth was 87.9%.

With `COc1ccc(/C=C/C(=O)c2ccc(OC)c(S(N)(=O)=O)c2)c(C(F)(F)F)c1`, the growth was 3.73% (active).

As for `CCOC(=O)C(N=Nc1ccc(S(=O)(=O)N=C(N)N)cc1)C(C)=O` (stereo not given), the growth was 96.4%.

Turning to `Cc1ccc2nc(COc3ccc(C(=O)NNC(=S)NC(=O)c4ccccc4)cc3)[nH]c2c1`, the growth was 70.7%.

As for `NS(=O)(=O)c1cccc(Nc2nc(SCC(=O)c3ccc(F)cc3)nc3ccccc23)c1`, the growth was 6.93% (active).

As to `Brc1ccc(-c2n(Cc3ccc4ccccc4c3)c(-c3ccccc3)c(-c3ccccc3)[n+]2Cc2ccc3ccccc3c2)cc1`, the growth is -5.57% (active).

For the compound `CC(C)(C)OC(=O)/C=C/c1cccc2c1C(=O)NC(C)(c1cc3cc(Cl)ccc3oc1=O)N2` (stereo not given), the growth is -6.16% (active).

Take `COc1ccc(-c2nc(-c3ccccc3)c(-c3ccccc3)n2-c2ccc(S(=O)(=O)Nc3ncccn3)cc2)cc1OC`: the growth is 89%.

Consider `Cn1cc(-c2cc3nc(-c4cn(C)c5ncc(Br)cc45)cc(N)n3n2)c2ccccc21`, for which the growth is -60.3% (active).

With `Cc1ccc2nc(COc3ccc(C(=O)NNC(=O)Nc4ccc(Cl)c(C(F)(F)F)c4)cc3)[nH]c2c1`, the growth was 86.1%.

On to `Cc1ccc(C2CC(c3ccc(NC(=S)Nc4ccccc4)cc3)=NN2c2ccc(S(N)(=O)=O)cc2)cc1` (stereo not given), for which the growth was 8.89% (active).

For the compound `COc1ccc(NCc2cn(-c3ccc(C(=O)O)cc3)nc2-c2ccc(F)cc2)cc1C(F)(F)F`, the growth was 49.9%.

In the case of `COc1ccc2c(c1)C(Sc1ccc(Cl)cc1)c1c(nc(N)c(C#N)c1N)O2` (stereo not given), the growth is 44.8%.

In the case of `Cn1cc(NC(=O)c2cc(NC(=O)c3ccc(C#Cc4ccccc4)cc3)cn2C)cc1C(=O)NCCCN1CCOCC1`, the growth is -67% (active).

Take `N#Cc1cc(-c2ccnc(Nc3ccc(N4CCN(C5COC5)CC4)cc3)n2)ccc1N1CCCC1`: the growth is 48.1%.

On to `Cn1cc(-c2nc(N)nnc2-c2c[nH]c3ccc(Br)cc23)c2cccnc21`, for which the growth is 5.1% (active).

For the compound `CCOC(=O)CNC(=O)CN(Cc1ccccc1)C(=O)[C@@]1(C)CCC[C@]2(C)[C@H]3C[C@H]4C(C(C)C)=C[C@]3(CC[C@H]21)[C@@H]1C(=O)OC(=O)[C@@H]14`, the growth is 9.46% (active).

`COC(=O)C[C@](O)(CCCC(C)(C)O)C(=O)O[C@H]1C(OC)=C[C@@]23CCCN2CCc2cc4c(cc2[C@@H]13)OCO4`: the growth is -30.3% (active).

`Cc1ccc(S(=O)(=O)c2nc(S(=O)(=O)c3ccc(C)cc3)c(N3CCC(O)CC3)s2)cc1`: the growth is 35.5%.

Take `Cc1ccc(C(=O)NNC(=O)CSc2nc3ccccc3c(=O)[nH]2)cc1`: the growth is 93.3%.

Consider `CC(=O)Nc1ccc(-n2cnc3cc(-c4ccc(NS(C)(=O)=O)cc4)ccc32)cc1`, for which the growth is 59.9%.

As for `S=c1c2ccccc2nc2n1CCc1c-2[nH]c2ccccc12`, the growth was 98%.

Consider `Cc1ccc(NC(=O)CN2CCN(c3ncnc4c3cnn4-c3ccccc3)CC2)cc1`, for which the growth was 95.4%.

On to `COc1ccc(/C=N/N=C(\C)c2ccc3c(c2)Nc2ccccc2S3)cc1O`, for which the growth was 34.2%.

Consider `Cc1ccc2c(c1)nc(-c1ccccc1)n2CC(=O)N=Nc1c(O)[nH]c2ccc(Br)cc12`, for which the growth was 7.86% (active).

On to `O=C(Nc1cccc(C(F)(F)F)c1)c1cncc(C#Cc2cnc3ccc(N4CCOCC4)nn23)c1`, for which the growth is -33% (active).

`O=c1[nH]c2ccc(Cl)cc2cc1CSc1nccc(-c2ccc(Cl)cc2)n1`: the growth was 102%.

With `Brc1ccc(N/N=C/c2c[nH]c3ccccc23)nc1`, the growth is 13.2%.

Turning to `COc1ccc2cc([C@H](C)C(=O)NCc3ccccc3)ccc2c1`, the growth was 5.91% (active).

On to `COc1ccc2c(c1)N=c1c-2cc2c(O)[nH]c(=S)n2c1=O`, for which the growth is -13.3% (active).

As for `N#CC1=C(c2ccco2)Nc2c(c(-c3ccccc3)nn2-c2ccccc2)C12C(=O)Nc1ccc(Br)cc12` (stereo not given), the growth is 51.1%.

As to `C[C@@H](Nc1c(C#N)cnc2ccc(-c3cnc4[nH]ncc4c3)cc12)c1ccccc1`, the growth is 35.2%.

Regarding `COc1ccc(CCN2C(=O)/C(=C/c3csc(C#N)n3)SC2=S)cc1OC`, the growth is -18% (active).

As to `Cc1ccc([N+](=O)[O-])c(C(=O)Nc2ccc(-c3ccc4c(c3)NC(=O)/C4=C\c3ccc[nH]3)cc2)c1`, the growth was 49.5%.

Regarding `O=c1oc2ccc(-c3ccc(F)cc3F)cc2c(=O)n1-c1ccc(F)cc1`, the growth was -40.6% (active).

As for `CCCn1c(=O)c2[nH]c(-c3ccc(OCc4nc5ccc(C(F)(F)F)cc5[nH]4)cc3)nc2n(CCC)c1=O`, the growth was 55.9%.
